High-throughput results (PubChem)
pAkt inh = HTS Assay for Inhibitors of Akt Phophorylation: Primary Screen | AID 651550, 2012 | 360,000 compounds, 0.32% hits | Neuro2A IGF-stimulated pAkt S473 HTRF, 20 min; hits give low values | activity change, % for hits at 50 µM; in the data active = activity change below about -80%; inconclusive = mostly about -51% to -80%; also: % is scaled to controls: 0 for no effect and ±100 for the full control effect
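Neuro2A cells (4,500/well, DMEM with 0.5% FBS) were treated with compound at a single 50 µM final concentration, stimulated with 6 nM IGF for 20 min at 37 °C, and lysed. Phospho-Akt Ser473 was read by HTRF as 665/615 ratio ×10^4.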
gsp agonist = qHTS for Agonist of gsp, the Etiologic Mutation Responsible for Fibrous Dysplasia/McCune-Albright Syndrome: qHTS; Potency, µM (titrated, usually from 76.9 µM), for inactives: at the top dose activation (cAMP increase), actives largely listed as activators; AID 624287, 2012; 340,000 compounds, 0.13% hits; gsp mutant cells, cAMP HTRF, 30 min; active = well fitted activation curve with a large enough effect; inconclusive = small, poorly fitted or top-dose-only effect, or another doubt; inactive = no such curve, though single readings can be large or run the other way; cell line not stated here;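 also: phosphodiesterase inhibitor Ro 20-1724 added with compounds to block cAMP breakdown; potency is read from the fitted curve at half-maximal effect; nearly all actives have a fitted effect of over 60% in size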
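Cells in DMEM/10% FBS with G418 were pretreated with compounds in DMSO plus […] (300 uM stock) for 30 min at 37C. cAMP was measured by HTRF (cAMP-d2 plus anti-cAMP antibody-K) after 30 min at room temperature.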
KCNH2 WT inh = qHTS for Inhibitors of KCHN2 3.1: Wildtype qHTS; activity change, % at 1.84 µM; 340,000 compounds, 0.37% hits; U2OS, BacMam KCNH2, thallium flux FluxOr; hits give low values;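 active = maximum activity change below -70%; inconclusive = maximum activity change between -70% and -50%; inactive = maximum activity change above -50%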; also: % is scaled to controls: 0 for no effect and ±100 for the full control effect
Target sequence (Q12809 whole entry, looked up): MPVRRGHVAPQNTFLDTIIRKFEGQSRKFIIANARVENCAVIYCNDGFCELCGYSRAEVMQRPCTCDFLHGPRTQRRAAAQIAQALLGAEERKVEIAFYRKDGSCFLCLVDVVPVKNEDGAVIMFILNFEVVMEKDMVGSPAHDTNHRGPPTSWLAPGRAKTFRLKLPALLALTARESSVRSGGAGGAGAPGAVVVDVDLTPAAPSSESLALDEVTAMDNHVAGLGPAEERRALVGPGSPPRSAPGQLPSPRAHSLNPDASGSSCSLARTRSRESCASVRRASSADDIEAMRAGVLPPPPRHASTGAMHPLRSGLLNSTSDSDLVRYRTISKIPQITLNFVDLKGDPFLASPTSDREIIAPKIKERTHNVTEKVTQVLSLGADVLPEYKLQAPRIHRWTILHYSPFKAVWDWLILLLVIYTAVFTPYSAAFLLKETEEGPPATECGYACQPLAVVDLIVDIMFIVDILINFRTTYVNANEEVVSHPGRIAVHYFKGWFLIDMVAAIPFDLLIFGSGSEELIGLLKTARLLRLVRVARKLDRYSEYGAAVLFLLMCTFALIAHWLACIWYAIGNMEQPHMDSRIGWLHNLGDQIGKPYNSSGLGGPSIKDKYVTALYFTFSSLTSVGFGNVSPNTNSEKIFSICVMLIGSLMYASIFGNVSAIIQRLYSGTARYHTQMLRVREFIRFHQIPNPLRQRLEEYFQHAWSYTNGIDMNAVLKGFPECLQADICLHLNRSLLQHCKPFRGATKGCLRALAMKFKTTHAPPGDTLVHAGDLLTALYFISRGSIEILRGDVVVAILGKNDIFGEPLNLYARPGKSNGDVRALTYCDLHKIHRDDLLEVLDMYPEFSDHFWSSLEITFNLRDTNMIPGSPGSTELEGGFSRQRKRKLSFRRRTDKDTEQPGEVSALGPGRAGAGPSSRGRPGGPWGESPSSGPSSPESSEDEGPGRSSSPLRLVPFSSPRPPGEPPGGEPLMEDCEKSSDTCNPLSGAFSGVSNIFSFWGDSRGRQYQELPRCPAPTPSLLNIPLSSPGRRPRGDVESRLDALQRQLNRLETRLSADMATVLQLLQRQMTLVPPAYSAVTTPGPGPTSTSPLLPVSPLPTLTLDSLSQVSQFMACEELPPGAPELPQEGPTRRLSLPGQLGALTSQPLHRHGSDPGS
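U2OS cells were transduced with wild-type KCNH2 virus (2.03 x 10^8 / mL) for 4 h at room temperature, then cultured overnight at 37 C. Thallium flux was read with FluxOr dye. Rate constants were normalized to DMSO controls.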
GRP78 ERSR act = qHTS for Inducers of the Endoplasmic Reticulum Stress Response (ERSR) in Human Glioma: qHTS. U87-MG GRP78 promoter luciferase reporter, 16 h. Potency, µM, without a hit: at the highest dose activation, most hits filed as activators. 420,000 compounds, 0.02% hits. AID 602332, 2012; active = well fitted activation curve with a large enough effect; inconclusive = small, poorly fitted or top-dose-only effect; inactive = no such curve, though single readings can be large or run the other way; also: potency is read from the fitted curve at half-maximal effect; series mostly up to about 76 µM; % of control where 0% means no effect; nearly all actives have a fitted effect of over 35% in size
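Stably transfected U87-MG human glioma cells carrying a GRP78-based luminescent sensor were seeded at 1000 cells/well, pin-dosed with compounds and incubated 16 h. Luciferase reagent was then added, and end-point luminescence was read after 10 min at room temperature.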
KCNH2 3.1 inh = qHTS for Inhibitors of KCHN2 3.1: Mutant qHTS; activity change, % (tested at about 1.8 µM); 340,000 compounds, 0.95% hits; U2OS KCNH2 3.1, thallium flux FluxOr; hits give low values; Potassium voltage-gated channel subfamily H member 2, brain isoform KCNH2 3.1 (human); AID 720553, 2013;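 active = maximum activity change below -70%; inconclusive = maximum activity change from -70% to -50%; inactive = maximum activity change above -50%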;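 also: thallium influx rate constant from kinetic fluorescence after stimulation buffer; % is scaled to controls: 0 for no effect and ±100 for the full control effect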
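U2OS cells transduced with KCNH2 3.1 mutant virus (1.77 x 10^8 /mL, 4 h), plated overnight at 37 C, loaded 45 min with FluxOr dye plus Red40 quencher. Thallium flux rate constant from kinetic reads after stimulation buffer, normalised to controls.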
gsp antag = qHTS for Antagonists of gsp, the Etiologic Mutation Responsible for Fibrous Dysplasia/McCune-Albright Syndrome: qHTS; Potency, µM (titrated, usually from 76.9 µM), for the others: at the highest dose activity change, negative = inhibition, actives largely listed as inhibitors; 340,000 compounds, 0.4% hits; gsp-mutant cells, cAMP HTRF, 30 min; calls by dose curve; cell line not stated here;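 also: intracellular cAMP measured with PDE inhibitor Ro 20-1724 present during compound exposure; potency is read from the fitted curve at half-maximal effect; % is scaled to controls: 0 for no effect and ±100 for the full control effect; nearly all actives have a fitted effect of over 65% in size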
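Measurement of cellular cAMP by homogeneous time-resolved fluorescence following a 30 min compound exposure at 37C. The PDE inhibitor […] was present throughout; the assay buffer was DPBS with 0.05% BSA and 0.005% Tween 20.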
Active calls of the source: *; i = inactive; ? = inconclusive; . = no result given; [ ] = another dose, or the depositor's remark. Shown are actives, neighbours in structure and some others; about 1.6% of the full set was active somewhere.

SMILES | pAkt inh | gsp agonist | KCNH2 WT inh | GRP78 ERSR act | KCNH2 3.1 inh | gsp antag
COc1ccc(-c2ccc(C(=O)NCC3Cc4cccc(-c5nc(C)cnc5C)c4O3)o2)cc1 (stereo not given) | . | . | . | 1% | . | .
O=C(Nc1ccnn1C1CCN(CCCc2ccccc2)CC1)c1ccccc1 | i | 8% | ? | -1% | -85* | -13%
OCC1(Cc2ccccc2)CCN(C2CCN(c3ccc(F)c(F)c3)CC2)CC1 | i | -5%[15.4 µM] | -31 | -5% | -91* | 5%
Cc1ccc(C(=O)N/C(=C\c2cccs2)C(=O)NCCCn2ccnc2)cc1 | i | 0%[15.4 µM] | -181* | -9% | -99* | 3%
CNC(=O)NC(=O)C(C)OC(=O)c1cc2c(s1)CCCCC2 (stereo not given) | i | -39% | -5 | -1% | -98* | 8%
O=S(=O)(Nc1cccc(-c2ccc(N3CCCCCC3)nn2)c1)c1ccccc1Cl | i | ? | -19 | 13% | 8 | 28µM*
COc1ccc(-c2noc(CSc3nnc(Cc4ccccc4)n3-c3ccc(Cl)cc3)n2)cc1 | i | -2% | -4 | -2% | -8 | -28%
CCCN(C/C=C/I)C1CCc2cccc(O)c2C1 (stereo not given) | . | . | . | -5% | . | .
CSCC[C@H](NC(=O)[C@H](CCCNC(=N)N)NC(=O)[C@H](Cc1ccc(O)cc1)NC(=O)[C@@H]1CCCN1C(=O)CNC(=O)[C@H](CCC(=O)O)NC(=O)[C@H](CC(=O)O)NC(=O)[C@H](CCCCN)NC(=O)[C@H](CCCCN)NC(=O)[C@H](CCC(=O)O)NC(=O)[C@H](C)N)C(=O)N[C@@H](CCC(=O)O)C(=O)N[C@@H](Cc1cnc[nH]1)C(=O)N[C@@H](Cc1ccccc1)C(=O)N[C@@H](CCCNC(=N)N)C(=O)N[C@@H](Cc1c[nH]c2ccccc12)C(=O)NCC(=O)N[C@@H](CO)C(=O)N1CCC[C@H]1C(=O)N1CCC[C@H]1C(=O)N[C@@H](CCCCN)C(=O)N[C@@H](CC(=O)O)C(=O)O | . | . | . | 0% | . | .
CCC1(C2CCN(C(=O)c3cc(F)ccc3F)CC2)NC(=O)N(CCc2scnc2C)C1=O (stereo not given) | . | . | . | -5% | . | .
COc1ccc(-c2nc(Cn3c(SCc4ccc(C)cc4)nc4ccncc43)c(C)o2)cc1OC | i | 26% | -46 | 5% | -122* | 0%
c1ccc(Cc2nnc3n2CCN(Cc2cnc(-c4ccccc4)s2)CC3)cc1 | . | . | . | -2% | . | .
COC(=O)c1ccc(NC(=O)Nc2ccc(F)cc2)cc1 | . | ? | 6 | 1% | 3 | -11%
N#Cc1cc([N+](=O)[O-])ccc1Oc1cccc(/C=N/NC(=O)c2cccc(Cl)c2)c1 | i | -26% | -77* | -2% | ? | -1%
Cc1nc2c(sc3nc(N4CCOCC4)c4c(c32)CC(C)(C)OC4)c(-c2ccccc2)c1C(=O)O | i | 6.3µM* | 3 | -1% | -3 | 13%
CCCC(=O)N(CCN1CCOCC1)c1nc2c(C)ccc(C)c2s1 | i | ? | -6 | 5% | -85* | ?
O=C(NCc1nnc2c(C(F)(F)F)cc(Cl)cn12)c1ccc2c(c1)OCO2 | i | ? | -160* | -1% | 11 | 15%
COc1cc2nc(N3CCCC(O)C3)c(CNCc3ccccc3F)cc2c(OC)c1OC (stereo not given) | . | . | . | -3% | . | .
O=C(CN1CCN(CC(=O)Nc2ccc(Cl)cc2)CC1)Nc1ccc(F)cc1 | i | 4%[15.4 µM] | -137* | -3% | -118* | -3%
CCCN(CC(=O)Nc1cccc(Br)c1)CC(=O)Nc1ccc(F)c(F)c1F | i | ? | 4 | 1% | 1 | 50µM*
COc1ccc(Nc2cc(C)c3cc([N+](=O)[O-])ccc3n2)cc1 | i | -4% | -7 | 0% | -99* | ?
CCOC(=O)c1c(CSC(=N)N)n(-c2ccc(Br)cc2)c2cc(Br)c(OC(C)=O)cc12 | i | -8% | -1 | -5% | -11 | 11%
Cc1cc(/C=C(/C#N)c2nc3ccccc3[nH]2)c(C)n1-c1cccc([N+](=O)[O-])c1 | i | -29% | -116* | -2% | -134* | 4%
O=C(O)c1cccc(NS(=O)(=O)c2ccc(-c3ccc(S(=O)(=O)Nc4cccc(C(=O)O)c4)cc3)cc2)c1 | i | -1% | -8 | -4% | -8 | 5%
CN(C)CCCNC(=O)/C=C/c1ccc2c(c1)OCO2 | i | -1%[15.4 µM] | -74* | -3% | 14 | 7%
SMILES | pAkt inh | gsp agonist | KCNH2 WT inh | GRP78 ERSR act | KCNH2 3.1 inh | gsp antag
COc1cc(C(C#N)N2N=C(c3ccccc3)CC2c2ccccc2)ccc1O (stereo not given) | -113%* | 3% | 7 | 15% | 2 | -13%
Cc1ccc2cc(CCNC(=O)C(C)C)c(=O)[nH]c2c1C | i | 0% | -1 | -3% | 1 | 2%
N#Cc1nc(COc2ccc(Br)cc2)oc1N1CCN(Cc2ccccc2)CC1 | i | -28% | -8 | 7% | -19 | -7%
CC(C)C(NC(=O)Cc1ccccc1)C(=O)N1CCN(c2cccc(Cl)c2)CC1 (stereo not given) | i | 10% | -20 | -5% | 0 | 28µM*
Cc1cc(C)c2nc(N(CCCN(C)C)C(=O)c3ccc4c(c3)OCCO4)sc2c1 | i | -36%[15.4 µM] | -8 | -6% | -86* | 9%
CC[C@H](C)[C@H](NC(=O)[C@H](CO)NC(=O)[C@H](CC(N)=O)NC(=O)[C@H](CC(C)C)NC(=O)[C@H](Cc1ccc(O)cc1)NC(=O)[C@H](CCCCN)NC(=O)[C@H](CCCCN)NC(=O)[C@@H](NC(=O)[C@H](C)NC(=O)[C@H](CCSC)NC(=O)[C@H](CCC(N)=O)NC(=O)[C@H](CCCCN)NC(=O)[C@H](CCCNC(=N)N)NC(=O)[C@H](CC(C)C)NC(=O)[C@H](CCCNC(=N)N)NC(=O)[C@@H](NC(=O)[C@H](Cc1ccc(O)cc1)NC(=O)[C@H](CC(N)=O)NC(=O)[C@H](CC(=O)O)NC(=O)[C@@H](NC(=O)[C@H](Cc1ccccc1)NC(=O)[C@@H](NC(=O)[C@H](C)NC(=O)[C@H](CC(=O)O)NC(=O)[C@H](CO)NC(=O)[C@@H](N)Cc1c[nH]cn1)C(C)C)[C@@H](C)O)[C@@H](C)O)C(C)C)C(=O)N[C@@H](CC(C)C)C(=O)N[C@@H](CC(N)=O)C(=O)O | . | . | . | -4% | . | .
Cc1ccc(CS(=O)(=O)c2ncc(Cl)c(C(=O)Nc3nc4ccc(C)cc4s3)n2)cc1 | . | . | . | -6% | . | .
COC(=O)c1[nH]c2cc(OC)ccc2c1NC(=O)CCN1CCN(c2ccccc2)CC1 | i | 2% | 12 | -2% | -44 | 12%
COC(=O)C1=C(C)N=C2SC(C#N)=C(N)N2C1c1ccc(OC)cc1 (stereo not given) | i | -39% | -5 | 4% | 5 | 2%
CC(C)CCn1c(=O)c2ccccc2n2c(CCC(=O)NC3CCN(Cc4ccccc4)CC3)nnc12 | i | -58% | 8 | 0% | 20 | -3%
COc1cc(CN2CCC(n3nccc3NC(=O)c3ccccc3OC)CC2)ccc1F | i | -6% | -106* | -2% | -70* | -10%
CN(C)c1ccc(/C=C2/C[N+](C)(C)C/C(=C/c3ccc(N(C)C)cc3)C2=O)cc1 | i | ? | 45 | -6% | . | ?
O=C(NCCN1CCN(c2ccccc2F)CC1)c1cccn2c(=O)c3ccccc3nc12 | i | 23% | -14 | -1% | -79* | -1%
COC(=O)c1ccccc1-c1cc(C)cc2c1OC(CNC(=O)c1cnc(C)cn1)C2 (stereo not given) | . | . | . | 0% | . | .
Cc1ccc(CNc2nc(CN3CCNC(=O)C3)nc3ccccc23)o1 | . | . | . | 2% | . | .
O=C(NCc1cccs1)Nc1cccs1 | -114%* | -17% | 8 | 2% | 1 | 6%
CC(=O)Nc1ccc(NC(=O)COc2ccc([N+](=O)[O-])cc2)cc1 | i | -1%[15.4 µM] | -3 | -2% | -10 | -4%
